Structures are written as SMILES. Compounds without any hit were thinned out: in the full panel of roughly 83,000, 20% have a hit.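 Treatment: one concentration, 48 hours, 96-well format. Scoring: percent growth, with anything below 10 considered active.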 A number with no mark means an inactive call. Calls of active or inactive are those of the source.

This experiment deals with UO-31 renal. The experiment can be described thus: NCI-60 one-dose screen, 48 h (100 = growth as untreated, 0 = no growth, -100 = all killed). As to conditions: 10 µM unless noted. How it is done:
Growth inhibition of the UO-31 human tumor cell line is measured as a screen for anti-cancer activity. Cells are grown in 96 well plates and exposed to the test compound for 48 hours. Compounds are tested at a single concentration, which is 10^-5 M for most compounds. The reported endpoint is percent growth (GI% or GIPRCNT), where numbers from 0 - 100% represent growth inhibition, and numbers from -100% - 0 represent cell death. For example, a value of 40 represents 60% growth inhibition. A value of 0 means no net growth occurred over the course of the experiment. A value of -40 indicates 40% of cells at the beginning of the experiment died by the end of the experiment. A value of -100 means all cells are dead at the end of the experiment.
NCI-60 Human Tumor Cell Lines Screen was performed using the standard one-dose NCI protocol, which is described in more detail at https://dtp.cancer.gov/discovery_development/nci-60/default.htm.
Compounds with GIPRCNT values below 10 were considered active. Activity score was based on GIPRCNT using the following formula: […]
Score is 0 for GIPRCNT values of 100 or above, 50 for GIPRCNT values of 0, and 100 for GIPRCNT values of -100.
In the case of `CCN(CC)CCC(CNc1ccnc2cc(Cl)ccc12)c1ccccc1` (stereo not given), the growth was 15.2%.
With `Cc1ccc(C(=O)C2=Cc3cc4ccccc4n3Cc3cnnn32)cc1` the figure was 95.8%; with `CCN1CCN(c2nc(NNC(=O)c3ccccc3)nc(N3CCN(C(c4ccccc4)c4ccccc4)CC3)n2)CC1`, 30.8%; with `C=C1C(=O)O[C@H]2[C@H]1CC/C(COC(=O)NCc1ccccc1OC)=C\CC[C@@]1(C)O[C@@H]21`, 22%.
In the case of `O=C(Nc1ccncc1)C(=O)c1cn(S(=O)(=O)c2ccc(Cl)cc2)c2ccccc12` it was 42.1%.
Consider `COc1cc(C2C3=C(COC3=O)Nc3cc4c(cc32)OCO4)cc2c1OCO2` (stereo not given), for which the growth was 51%.
In the case of `Cc1[nH]c2ccc(F)cc2c1CCNC(=O)C1CCN(C(=O)c2ccccc2)C1` (stereo not given) it was 77.1% [25 µM]; in that of `COc1cc2c(=O)n(C3CCCCCC3)c3c4cc[nH]c4ncc3c2cc1OC`, 81.2%.
In the case of `O=C(Nc1cccc(-n2cc(-c3ccncc3)c(-c3ccc(Cl)c(O)c3)n2)c1)Nc1ccc(Cl)c(C(F)(F)F)c1` it was -6.09% (active); in that of `COc1cc(/C=C/C(=O)c2c(C)nc3ccccc3c2C)ccc1OCCCCOc1cc2c(cc1OC)C(=O)N1CCC[C@H]1C=N2`, -93.9% (active); in that of `N#C/C(=C1C=C/C(=N/O)C(Cl)=C/1)c1ccc(Cl)cc1`, 44.9%.
In the case of `Cn1cnc2c(N3CCN(C(=O)OCc4ccc5c(Cl)cc(Cl)c(O)c5n4)CC3)nc(Cl)nc21` it was 48.2%; in that of `Cn1c(=O)c2[nH]c(C3CC=CCC3)nc2n(C)c1=O` (stereo not given), 72.3%; in that of `CC1(c2ccc(Cl)cc2)OC(=O)CC(=O)O1`, 90.3%.
As to `O=C1c2ccccc2-c2ccccc2C1(Cl)Cl`, the growth was -100% (active).
In the case of `O=C1Nc2ccc3c(c2/C1=C\c1cc2c(cc1Br)OCO2)OCO3` it was -15.9% (active); in that of `CC(C)(C)n1cc(-c2ccnc(NCCNS(=O)(=O)c3ccc(C(F)(F)F)cc3)c2)c(-c2cccc(O)c2)n1`, 48.1%; in that of `CC(C)(C)n1cc(-c2ccnc(NCCCNS(=O)(=O)c3ccc(C(F)(F)F)cc3)c2)c(-c2cccc(O)c2)n1`, 40.7%.
With `c1ccc(-c2cn(-c3ccccc3)c(-c3ccccc3)n2)cc1` the figure was 41.4%.
With `O=[N+]([O-])c1ccc(OCCCOc2ccccc2)cc1` the figure was 87.2%; with `COc1cc(Nc2nc(N[C@H]3CCCC[C@@H]3N)nc3cc[nH]c(=O)c23)cc(OC)c1`, 47.7%.
As to `CCCN=C1NC(=O)/C(=C/c2nc(-c3ccc(OC)cc3)n3ccccc23)S1`, the growth is 91.8%.
In the case of `CC(C)(C)n1cc(-c2ccnc(NCCNS(=O)(=O)c3ccc(Cl)cc3)c2)c(-c2cccc(O)c2)n1` it was 49.6%; in that of `Cc1cc(C2(c3cc(C)c(O)cc3C)OS(=O)(=O)c3ccccc32)c(C)cc1O`, 69.4%; in that of `COc1cc(-c2nn(-c3cccc(NC(=O)Nc4cccc(C(F)(F)F)c4)c3)cc2-c2ccncc2)ccc1Cl`, 7.94% (active).
In the case of `CC(=O)OC[C@]12CC[C@H]3[C@@H](C[C@H]4O[C@]45CC=CC(=O)[C@]35C)[C@]1(O)CC[C@@]2(O)[C@@](C)(O)C1CC(C)=C(C)C(=O)O1` (stereo not given in full) it was -18.5% (active); in that of `COc1ccc(OC)c(C2OC(c3ccc4ccccc4c3O)=NN2C(C)=O)c1` (stereo not given), 63.4%.
In the case of `COc1ccc(-c2nc3sccn3c2/C=C/C(=O)c2cc(F)cc(F)c2)cc1` it was 60.5%; in that of `COc1cc([N+](=O)[O-])c2ncccc2c1O`, 25.6%; in that of `CC1(C)C(=O)/C(=C\c2ccc(C(F)(F)F)cc2)C[C@]2(C)[C@H]3CC[C@@H]4[C@H]5[C@H](C(=O)/C=C/c6ccc(C(F)(F)F)cc6)CC[C@]5(CO)CC[C@@]4(C)[C@]3(C)CC[C@@H]12`, 66.6%.
Take `C=C[C@@H]1C[C@@H]2Cc3cc(F)ccc3N1O2`: the growth was 129%.
In the case of `c1coc(CNc2ccnc(Nc3ccc(OCCN4CCCCC4)cc3)n2)c1` it was 71.2%.
With `C=CCSc1n[nH]c(-c2cccs2)n1` the figure was 118%; with `C=C1CCC2C(C)(CO)C(O)CCC2(C)C1CC(NCc1ccccc1)C1=CCOC1=O` (stereo not given), 87.9%.
With `COc1ccc(-n2c(-c3ccccc3)c(-c3ccccc3)c3c(SCC(=O)N/N=C/c4ccc(Cl)cc4)ncnc32)cc1` the figure was 74.5%.
Regarding `COc1cc(-c2nn(-c3cccc(NC(=O)c4ccc(Cl)c(C(F)(F)F)c4)c3)cc2-c2ccncc2)ccc1Cl`, the growth is 37.1%.
With `COC(=O)C(Sc1ccc(Cl)cc1)C1SC(=S)N(Cc2ccccc2)C1=O` (stereo not given) the figure was 60.2%; with `COc1ccc(CNCCCN2C(=O)c3ccc4c5c(ccc(c35)C2=O)C(=O)N(CCCNCCCCNCCCN)C4=O)c(OC)c1OC`, 51.4%.
In the case of `C=C1C(=O)O[C@H]2[C@H]1CC/C(Cn1cc(CNC(=O)Cc3cn(C(=O)c4ccc(Cl)cc4)c4ccc(OC)cc34)nn1)=C\CC[C@@]1(C)O[C@@H]21` it was 30.2%.
In the case of `Cc1ccc(-c2cc3nc(-c4ccccc4)nc(C(Cl)Cl)n3n2)cc1` it was -99.7% (active).
